Results reported in PubChem BioAssay (NCATS).
“And” between values parts separate entries of the source, which are not always exact repeats. Equal values may be shown once. Records with an inconclusive call do not appear. Where a call stands in place of a potency, no number is given. Values without a mark were called inactive. The source made the active and inactive calls. The call rests on the fitted dose curve; in most records, active means well fitted inhibition curve with a large enough effect; inconclusive means small, poorly fitted or top-dose-only effect; inactive means flat fitted curve, though single readings scatter. Where a SMILES comes first, the peptide text is derived from it. [ ]: non-standard residue; d: D form. PhLac = O=C(O)[CH](O)Cc1ccccc1; NMeV = CN[CH](C(=O)O)C(C)C

Assay: Primary qHTS for inhibitors of nuclear receptor binding SET domain protein 2 (NSD2) in an isogenic RCH-ACV NSD2 p.E1099K mutant (9B) (AID 1645876); further: nearly all actives have a fitted effect of over 70% in size
Details: RCH-ACV (leukaemia line) NSD2 E1099K (9B) viability, CellTiter-Glo, 72 h; series mostly up to 44.9 µM
Potency means the concentration at half of the fitted maximal effect.

Row | Compound | Potency | activity change, negative = viability loss | outcome
1 | CC1=CCC2C(C)(CO)CCCC2(CO)C1CO (stereo not given) | inactive | – | –
2 | COC(=O)[C@]12C(=O)C(C)=C(O)[C@@]1(C)C(C)=CC1[C@@]34CC[C@@H](OC(C)=O)C(C)(C)C3[C@H](C[C@]12C)OC4=O (stereo not given in full) | inactive | – | –
3 | C/C(=C\CCC(C)(O)c1ccc(C)cc1)C(=O)O (stereo not given) | inactive | – | –
4 | C/C=C(\C)C(=O)O[C@@H]1CC2[C@@H](CC=C3C[C@@H](O[C@H]4C[C@H](OC)[C@H](O[C@H]5C[C@H](OC)[C@H](O[C@H]6C[C@H](OC)[C@H](O[C@H]7C[C@@H](OC)[C@H](O[C@@H]8O[C@H](CO)[C@@H](O)[C@H](O)[C@H]8O)[C@@H](C)O7)[C@@H](C)O6)[C@@H](C)O5)[C@@H](C)O4)CC[C@@]32C)[C@@]2(O)CC[C@H](C(C)=O)[C@@]12C (stereo not given in full) | – | -12.3% [at 9.23 µM] | –
5 | O=C(/C=C/c1ccc(O)cc1)O[C@H]1[C@@H]2C=CO[C@@H](O[C@@H]3O[C@H](CO)[C@@H](O)[C@H](O)[C@H]3O)[C@@H]2[C@@]2(CO)O[C@@H]12 | inactive | – | –
6 | CC1(C)CC[C@]2(C(=O)O)CC[C@]3(C)C(=CCC4[C@@]5(C)CC[C@H](O[C@@H]6O[C@H](C(=O)O)[C@@H](O)[C@H](O)[C@H]6O)C(C)(CO)C5CC[C@]43C)C2C1 (stereo not given in full) | inactive | – | –
7 | CC(C)C(C(=O)N1CCCC1C(=O)O)N(C)C(=O)C(O)Cc1ccccc1 (stereo not given) (H-[PhLac]-[NMeV]-Pro-OH; configuration not given here) | inactive | – | –
8 | CC(C)C1=CC2=CCC3[C@](C)(CCC[C@@]3(C)C(=O)O)C2CC1O (stereo not given in full) | inactive | – | –
9 | C[C@@H]1C[C@H](O)/C=C/[C@H](O)[C@@H](O)CC(=O)O1 | inactive | – | –
10 | COc1cc(N2CCC(N(C)C)CC2)ccc1Nc1ncc(Cl)c(Nc2ccccc2P(C)(C)=O)n1 | 2.3 µM (active) and 2.63 µM (active) | – | –
11 | C[C@]12CCC(=O)C=C1[C@@H](O)C[C@@H]1[C@@H]2[C@@H](O)C[C@@]2(C)[C@H]1CC[C@]2(O)C(=O)CO | inactive | – | –
12 | CC1[C@@H](O)[C@@H](O)C2[C@]3(C)C(C[C@H]4OC(=O)[C@H](O)[C@]1(O)[C@@]24C)C(C)(O)C[C@H](O)[C@H]3O (stereo not given in full) | inactive | – | –
13 | C=C[C@H]1[C@H](O[C@@H]2O[C@H](CO)[C@@H](O)[C@H](O)[C@H]2O)OC=C(C(=O)OC)[C@H]1C[C@@H]1N[C@H](C(=O)O)Cc2c1[nH]c1ccccc21 | inactive | – | –
14 | CC(=O)O[C@H]1[C@H](Oc2ccccc2COC(=O)C2(O)C=CCCC2=O)O[C@H](CO)[C@@H](O)[C@@H]1O (stereo not given in full) | 8.93 µM (active) | – | –
15 | COc1cc(/C=C/C(=O)OC2[C@H](O)CC(O)(C(=O)O)C[C@H]2O)ccc1O (stereo not given in full) | inactive | – | –
16 | CC1NC(=O)CNC(=O)C(C(C)C)NC(=O)C2CCCN2C(=O)C(C(C)C)NC(=O)C(Cc2c[nH]c3ccccc23)NC1=O (stereo not given) (cyclo(GAWVPV); configuration not given here) | inactive | – | –
17 | CC1(C(=O)O)CCCC2(C)C1CCC13CC(CCC21)C1(CO)OC31 (stereo not given) | inactive | – | –
18 | CC1=CC(=O)CC(C)(CO[C@@H]2O[C@H](CO)[C@@H](O)[C@H](O)[C@H]2O)C1(O)/C=C/C(C)=C/C(=O)O (stereo not given in full) | inactive | – | –
19 | CC(C)(O)C1=CCC23COC(C2)C(O)(C(=O)O)CCC13 (stereo not given) | inactive | – | –
20 | NCc1c[nH]c(=S)n1C1CCc2c(F)cc(F)cc2C1 (stereo not given) | inactive | – | –

Row | Compound | Potency | activity change, negative = viability loss | outcome
21 | C=C1CC[C@H]2[C@@H](/C=C(\C)C(=O)[C@@]3(OC(C)=O)C[C@H](C)[C@H](OC(C)=O)[C@@H]3[C@H]1OC(C)=O)C2(C)C | inactive | – | –
22 | CC(=O)Oc1cc2c(s1)CCN([C@H](C(=O)C1CC1)c1ccccc1F)C2 | inactive | – | –
23 | C=CCc1ccc(O[C@@H]2O[C@H](CO[C@@H]3O[C@@H](C)[C@H](O)[C@@H](O)[C@H]3O)[C@@H](O)[C@H](O)[C@H]2O)cc1 | inactive | – | –
24 | CC(C)CC(=O)n1cc(C(N)=O)c(=O)cc1C(O)c1ccccc1 (stereo not given) | inactive | – | –
25 | CC/C=C/CC1=C(CCCCCCCC(=O)O)CCC1=O | inactive | – | –
26 | CNC(=O)[C@H]1O[C@@H](n2cnc3c(NCc4ccc(N)c(I)c4)ncnc32)[C@H](O)[C@@H]1O | – | -0.539% [at 9.23 µM] | –
27 | C[C@@H]1C[C@H](O[C@@H]2O[C@H](CO[C@@H]3OC[C@](O)(CO)[C@H]3O)[C@@H](O)[C@H](O)[C@H]2O)CC(C)(C)[C@H]1/C=C/[C@@H](C)O | inactive | – | –
28 | CC1=CC(=O)C2C(C)(C)CC(O)CC2(C)C1CO (stereo not given) | inactive | – | –
29 | COc1cc2c(cc1O)CCN[C@]21CS[C@@H]2c3c(OC(C)=O)c(C)c4c(c3[C@H](COC1=O)N1[C@@H]2[C@H]2c3c(cc(C)c(OC)c3O)C[C@@H]([C@@H]1O)N2C)OCO4 | 0.0017 µM (active) | – | –
30 | O=C(O)c1cc(O[C@@H]2O[C@H](CO[C@@H]3OC[C@@H](O)[C@H](O)[C@H]3O)[C@@H](O)[C@H](O)[C@H]2O)c2ccccc2c1O | inactive | – | –
31 | CC1=CC[C@]2(C(=O)O[C@@H]3O[C@H](CO[C@@H]4O[C@H](CO)[C@@H](O[C@@H]5O[C@@H](C)[C@H](O)[C@@H](O)[C@H]5O)[C@H](O)[C@H]4O)[C@@H](O)[C@H](O)[C@H]3O)CC[C@]3(C)C(CCC4[C@@]5(C)C[C@@H](O)[C@H](O)[C@@](C)(CO)C5CC[C@]43C)C2C1C (stereo not given in full) | – | – | inactive [at 9.23 µM]
32 | CC(=O)O[C@@H]1C[C@@]23C[C@@]24CC[C@H](OC2OC[C@@H](O)[C@H](O)[C@H]2O)C(C)(C)[C@@H]4CC[C@H]3[C@]2(C)CC3OC4(C[C@@H](C)C3[C@@]12C)OCC1(C)OC14 (stereo not given in full) | inactive | – | –
33 | CC(=O)N1c2ccccc2C2(O)CC3C(=O)NC(CC(C)C)C(=O)N3C12 (stereo not given) | inactive | – | –
34 | C=CC(C)(C)O[C@@H]1O[C@H](CO[C@@H]2OC[C@](O)(CO)[C@H]2O)[C@@H](O)[C@H](O)[C@H]1O | inactive | – | –
35 | NS(=O)(=O)NCCNc1nonc1C(=Nc1ccc(F)c(Br)c1)NO | inactive | – | –
36 | CC(=O)OCCC(C)CCC1C(C)(O)CCC2C(C)(C)CCCC21C (stereo not given) | inactive | – | –
37 | CC(=O)O[C@@]1(C)C[C@@H](O)[C@]2(O)C=CO[C@@H](O[C@@H]3O[C@H](CO)[C@@H](O)[C@H](O)[C@H]3O)[C@@H]21 | inactive | – | –
38 | CCNC(=O)CCC/C=C\C[C@@H]1[C@@H](/C=C/C(O)CCc2ccccc2)[C@@H](O)C[C@@H]1O (stereo not given in full) | inactive | – | –
39 | C=C1CCC(OC(C)=O)C2(C)CC3(O)OC(=O)C(C)=C3CC12 (stereo not given) | inactive | – | –
40 | C=C(C(=O)O)[C@@H]1CC=C2CCC[C@H](C)[C@@]2(C)C1 | inactive | – | –
